# Measured values reported in the supplement of paper PMC10515830.
# Counter-ions that a name gives are not always drawn.
# How the values were obtained:
# Settings in all cases: 10 µM; exposure time 6 h
# [1] = test system: Danio rerio larvae (5 dpf); assay: difference in excitability vs DMSO (percentage points); higher = more excitable than DMSO
# How it was run: (§1)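 Wild-type 5 dpf zebrafish larvae in 96-well plates were given 100 µL egg water containing library compound at 10 µM final for 6 h. After 3 h of exposure, plates at 28.5 ℃ were photographed every 6 s during a 3-h programme of moving lines and 100 ms, 400Hz tones. Z-LaP Tracker (a DeepLabCut model) quantified each behaviour, averaged over 48 larvae per compound. Values are the compound mean minus the DMSO-vehicle control, in percentage points.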
# [2] = test system: Danio rerio larvae (5 dpf); assay: difference in startle response vs DMSO (percentage points); higher = stronger startle than DMSO
# How it was run: as §1
# [3] = test system: Danio rerio larvae (5 dpf); assay: difference in activity during first hour vs DMSO (percentage points); higher = more activity than DMSO
# How it was run: as §1
# [4] = test system: Danio rerio larvae (5 dpf); assay: difference in habituation to acoustic stimuli vs DMSO (percentage points); higher = more habituation than DMSO
# How it was run: as §1
# [5] = test system: Danio rerio larvae (5 dpf); assay: difference in combined optomotor response to red, green and blue moving lines vs DMSO (percentage points); higher = stronger optomotor response than DMSO
# How it was run: as §1
SMILES,difference in excitability [1],difference in startle response [2],difference in activity during first hour [3],difference in habituation to acoustic stimuli [4],difference [5]
CCC(C)(C)C(=O)O[C@H]1C[C@@H](C)C=C2C=C[C@H](C)[C@H](CC[C@@H]3C[C@@H](O)CC(=O)O3)[C@H]21 [Simvastatin],6.26,-2.42,9.76,1.77,2.53
Clc1ccccc1C(c1ccccc1)(c1ccccc1)n1ccnc1 [Clotrimazole],-0.151,4.37,-19.1,-10.2,-12.6
CNCC(=O)OCc1cccnc1N(C)C(=O)OC(C)[n+]1cnn(C[C@](O)(c2cc(F)ccc2F)[C@@H](C)c2nc(-c3ccc(C#N)cc3)cs2)c1 (stereo not given in full) [Isavuconazonium (sulfate)],28.4,4.1,-13.1,-2.82,-5.6
C[C@@H]1C[C@H]2[C@@H]3CCC4=CC(=O)C=C[C@]4(C)[C@@]3(F)[C@@H](O)C[C@]2(C)[C@@]1(O)C(=O)CO [Dexamethasone],-4.56,-3.99,-6.96,0.952,3.79
C=CC1=C(C(=O)O)N2C(=O)[C@@H](NC(=O)/C(=N\OCC(=O)O)c3csc(N)n3)[C@H]2SC1 [Cefixime],-0.725,-0.605,11.6,8.39,10.8
Cn1c(=O)c2nc[nH]c2n(C)c1=O [Theophylline],4.49,5.34,8.14,4.58,-0.54
CN1CCC(=C2c3ccccc3CCn3c(C=O)cnc32)CC1 [Alcaftadine],-1.49,3.88,20.6,-3,-2.52
CC(C)(C)C(O)/C=C/c1ccc2c(c1)OCO2 (stereo not given) [Stiripentol],-5.22,0.0472,3.85,-4.89,7.37
CCCCCC(=O)O[C@]1(C(C)=O)CC[C@H]2[C@@H]3CCC4=CC(=O)CC[C@]4(C)[C@H]3CC[C@@]21C [Hydroxyprogesterone Caproate],5.64,-9.54,-13.7,-9.28,-15.8
C[N+](C)(C)CCOC(N)=O [Carbamoylcholine (chloride)],2.95,2.73,-0.038,1.09,1.31
CC(=O)OC[C@H]1O[C@@H]([S-])[C@H](OC(C)=O)[C@@H](OC(C)=O)[C@@H]1OC(C)=O.CCP(CC)CC.[Au+] [Auranofin],6.43,-4.17,11,2.14,-5.02
O=C(O)CCCCCCCC(=O)O [Azelaic Acid],1.68,4.07,-2.89,4.6,6.08
CC(C[N+](C)(C)C)OC(N)=O (stereo not given) [Bethanechol (chloride)],1.05,-0.356,-9.77,0.388,-6.5
CC1(C)S[C@@H]2[C@H](NC(=O)[C@H](N)c3ccccc3)C(=O)N2[C@H]1C(=O)O [Ampicillin (sodium salt)],2.42,0.739,-2.5,-4.92,-2.47
NS(=O)(=O)c1cc(C(=O)O)c(NCc2ccco2)cc1Cl [Furosemide],6.1,-2.57,12,-0.166,8.19
COc1ccc2c3c1O[C@H]1C[C@@H](O)C=C[C@@]31CCN(C)C2 [Galantamine],1.36,-0.28,15.8,-3.53,4.1
CCC(C)n1ncn(-c2ccc(N3CCN(c4ccc(OCC5COC(Cn6cncn6)(c6ccc(Cl)cc6Cl)O5)cc4)CC3)cc2)c1=O (stereo not given) [Itraconazole],15.4,-0.629,-2.15,-5.43,4.73
CNCc1ccc(-c2[nH]c3cc(F)cc4c3c2CCNC4=O)cc1 [Rucaparib],15.9,5.43,-11,15.7,11
N[C@@H]1CONC1=O [D-Cycloserine],6.37,-2.86,4.38,-2.22,10.3
C[C@@H](CN1CC(=O)NC(=O)C1)N1CC(=O)NC(=O)C1 [Dexrazoxane],5.16,0.825,-0.0194,3.65,4.12
Cc1nnc(C(C)C)n1C1C[C@H]2CC[C@@H](C1)N2CC[C@H](NC(=O)C1CCC(F)(F)CC1)c1ccccc1 (stereo in doubt) [Maraviroc],11.9,-3.97,5.94,-1.89,4.5
CN(C)CCc1c[nH]c2ccc(Cn3cncn3)cc12 [Rizatriptan (benzoate salt)],9.6,-1.93,6.28,2.81,7.91
CCOC(=O)c1ccc(C#Cc2ccc3c(c2)C(C)(C)CCS3)nc1 [Tazarotene],13.2,-9.42,54.2,-9.47,-15.1
CC[C@H](Nc1ncnc2[nH]cnc12)c1nc2cccc(F)c2c(=O)n1-c1ccccc1,5.3,1.19,-0.052,-0.933,2.36
Cc1ccccc1N1C(=O)c2cc(S(N)(=O)=O)c(Cl)cc2NC1C (stereo not given) [Metolazone],5.2,4.85,-12.7,0.578,1.31
